The source of these data is ChEMBL document CHEMBL4513216, “Probing the Open Global Health Chemical Diversity Library for Multistage-Active Starting Points for Next-Generation Antimalarials” (ACS Infect Dis, 2020).

In all, about 68,000 compounds went through this assay and about 2,700 (4%) showed an effect of 50% or more. For the sample, strong results were picked, then their nearest neighbours and some compounds at random.

For the assay, the system named is Plasmodium berghei. Put plainly: Screen against P. berghei liver stage (PbLuc), transformed with Luciferase, at 2uM. Type of assay: functional, HepG2. The conditions noted are these: tested at 2 uM.
Consider `COc1cc(C(=O)O)ccc1OCC(=O)NCCc1ccccc1`, for which the INHIBITION is given as 10.1%.

`Cc1nc(CSCCC(=O)Nc2cccc(N3CCNC3=O)c2)cs1`: the INHIBITION is reported as 54.82%.

With `Cc1cccc(COc2ccc(C(C)NS(N)(=O)=O)cc2)c1` (stereo unspecified), the INHIBITION is 9.42%.

With `CC(C)c1nc2cc(NC(=O)c3n[nH]c4c3CCC4)ccc2n1C`, the INHIBITION is -12.41%.

As for `CCSc1nc(N)c(NC(=O)c2ccc(C)cc2)c(=O)[nH]1`, the INHIBITION was 7.1%.

Regarding `O=C(COc1ccccc1)NCCNC(=O)c1scnc1Cl`, the INHIBITION amounted to 7.71%.

For the compound `CCN1CC2(CNCCN(C(=O)Nc3ccccc3)C2)CC1=O` (stereo unspecified), the INHIBITION is 17.77%.

On to `CCS(=O)(=O)NC1CCCN(c2ccc(F)cc2C)C1=O` (stereo unspecified), for which the INHIBITION is on record as -13.11%.

In the case of `COCc1cc(N2C[C@@H](C)[C@](O)(C3CC3)C2)ncn1`, the INHIBITION was 8.09%.

Take `Cc1cnn(C2CCCN(C(=O)c3ccnc(N(C)C)c3)C2)c1` (stereo unspecified): the INHIBITION came out at -21.91%.

Turning to `CNc1cc(N2CCCC2CNCc2cnc(C)s2)ncn1` (stereo unspecified), the INHIBITION worked out at 47.3%.

Take `COc1c(C2CCCN2C(=O)c2cc(C)on2)c(C)nn1C` (stereo unspecified): the INHIBITION amounted to 51.94%.

Regarding `NS(=O)(=O)c1cnn(CCC(=O)N(Cc2ccccc2)C2CC2)c1`, the INHIBITION is recorded as -102.2%.

As to `Cc1nnc(SCC(=O)c2cc3c(cc2Cl)NC(=O)C3)s1`, the INHIBITION is -21.29%.

On to `CCc1ncc(C(=O)N2CCCN(C3CCCCC3)CC2)cn1`, for which the INHIBITION was -35.1%.

In the case of `CCn1c(C2CCN(C(=O)c3ccc4cc[nH]c4c3)CC2)n[nH]c1=O`, the INHIBITION was -9.71%.

Regarding `CCCn1nc(C)c2c1NC(=O)CC2c1ccc(CN2CCCC2)s1` (stereo unspecified), the INHIBITION is 5.02%.

As for `OC(CNCCn1cccn1)c1cccc(Br)c1` (stereo unspecified), the INHIBITION is recorded as -69.91%.

As for `Cc1noc(Cl)c1CCC(=O)N1CCN(CC(C)(C)O)CC1`, the INHIBITION was 21.89%.

With `Cc1nc(C)n(CC2CCCCN2CC(=O)Nc2ccncc2)n1` (stereo unspecified), the INHIBITION is reported as 51.21%.

Regarding `COc1cc(F)ccc1C(C(=O)O)N(C)Cc1ccon1` (stereo unspecified), the INHIBITION is reported as 12.55%.

Consider `Cc1noc([C@H]2COC[C@H]3CN(C(=O)Cc4ccc(F)cc4)C[C@H]32)n1`, for which the INHIBITION came out at 11.08%.

Consider `CC(Cn1cccn1)NCc1nc(-c2cccs2)no1` (stereo unspecified), for which the INHIBITION is listed as 51.21%.

On to `CC1CCN(C(=O)Cn2cc(I)cn2)CC1`, for which the INHIBITION is recorded as 66.74%.

For `NC(=O)CN1CCCN(C(=O)Cc2ccc(F)cc2)CC1`, the INHIBITION is 33.12%.

With `Cc1cc(N(C)C)nc(N2CC(n3cccn3)C2)n1`, the INHIBITION is 35.46%.

Turning to `CN(C)c1ccc(C(=O)N2CCN(Cc3cscn3)CC2)cn1`, the INHIBITION was 19.18%.

For the compound `c1ccc(-c2nnn3c2COC(CNCC2CC2)C3)cc1` (stereo unspecified), the INHIBITION is 14.48%.

As to `c1ccc(C[C@H]2CN(C3CCOCC3)CC[C@H]2OCC2CC2)cc1`, the INHIBITION is listed as -22.32%.

For `O=C(c1ccc2c(c1)OCO2)N1CCCC(Nc2ccc(F)cc2)C1` (stereo unspecified), the INHIBITION is reported as 47.67%.

Turning to `CS(=O)(=O)N1CCC(NC(=O)COc2ccc(Cl)cc2)CC1`, the INHIBITION is on record as 54.86%.

In the case of `CS(=O)(=O)N1CCc2sc(C(=O)NCc3ccccc3)cc21`, the INHIBITION was found to be 38.62%.

As to `COc1cnc(N2C[C@H](CO)C[C@H](CN3CCOCC3)C2)nc1`, the INHIBITION is -3.87%.

`Cc1cc(NC(=O)NCC(O)c2ccc(F)cc2)n(C)n1` (stereo unspecified): the INHIBITION came to 50.75%.

With `CN(Cc1cnn(C)c1)C(=O)NCc1cc(Br)cs1`, the INHIBITION is 31.78%.

As to `CN1CCNC(=O)C12CCN(Cc1ccco1)CC2`, the INHIBITION was determined as 27.42%.

`CN(C)C(=O)c1cccc(CN2CCN(CCO)CC2)c1`: the INHIBITION came out at 54.99%.

In the case of `OCC1CCCN1c1cc(NCCc2ccccn2)ncn1` (stereo unspecified), the INHIBITION is listed as -13.49%.

With `CCOc1ncccc1C(=O)N1CCCC(n2nc(C)nc2C)C1` (stereo unspecified), the INHIBITION was 20.44%.

`CCc1n[nH]c(C2CN(C(=O)c3cnc(C)nc3CC)CCO2)n1` (stereo unspecified): the INHIBITION is 39.07%.

Consider `COC(=O)[C@@H]1Cc2ncn(C)c2CN1S(=O)(=O)c1ccc(OC)cc1`, for which the INHIBITION is 47.42%.

With `COC(=O)c1ccc(C2SC(C)=Nc3c2c(=O)[nH]n3C2CCCC2)cc1` (stereo unspecified), the INHIBITION came out at -3.18%.

`CC(CNC(=O)N1CCSCC1)Cc1cccs1` (stereo unspecified): the INHIBITION turned out to be -49.29%.

On to `COc1ccc(-c2ccc(C3CNCCO3)nc2)cc1` (stereo unspecified), for which the INHIBITION came to 84.26%.

Regarding `Cn1cc(C(=O)N2CCN(Cc3cscn3)CC2)ccc1=O`, the INHIBITION is on record as -15.08%.

In the case of `O=C(O)c1cc(S(=O)(=O)Nc2cc(F)ccc2F)cc2c1OCCO2`, the INHIBITION was determined as -41.21%.

For the compound `Cc1ccccc1[C@@H]1CN(CCOCCO)C[C@H]1C(=O)O`, the INHIBITION is reported as 35.46%.

As for `CC(C)NC(=O)c1nnn(-c2ccc(F)cc2)c1C1CC1`, the INHIBITION is 3.89%.

As to `COc1ccccc1C1CNCCN1C(=O)c1ccc(F)cc1` (stereo unspecified), the INHIBITION was -20.28%.

For the compound `c1ccc(-c2nc(CCNC3CCOC4(CCOCC4)C3)no2)cc1` (stereo unspecified), the INHIBITION is recorded as 58.53%.

For the compound `Cc1cccc(C(=O)N2CC[C@H]3C[C@@H](C)O[C@@H]3C2)n1`, the INHIBITION was 1.29%.
